An excerpt weighted towards active compounds, which were near 8% of everything screened.
KB-V1 cytotox: qHTS assay for MDR1-selective chemotherapeutics: Primary screen using the drug-selected MDR subline cells KB-V1. Potency, µM (highest dose often 46.1 µM), usual class: cytotoxic. 400,000 tested, 3.4% active. AID 1347076, 2019. KB-V1 MDR cells viability, CellTiter-Glo, 72 h; also: % is scaled to controls: 0 for no effect and ±100 for the full control effect; nearly all actives have a fitted effect of over 60% in size
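Readout: CellTiter-Glo luminescence, 10 min after addition. Cells: KB-V1 MDR subline, 72 h at 37 degrees C with compound. Analysis: corrected, normalized data fitted to concentration-effect curves.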
HT1080 IDH1KD tx: qHTS for induction of synthetic lethality in tumor cells producing 2HG: qHTS for the HT-1080-IDH1KD cell line. HT-1080 IDH1 knockdown viability, ATP luminescence, 48 h. Potency, µM (doses to about 46.1 µM), inactives show at the top dose activity, negative = toxicity, most hits filed as cytotoxic. 360,000 tested, 2% active;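 also: 0% = DMSO wells and -100% = cell-free medium wells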
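IDH1KD HT-1080 cells, 750/well, RPMI + 5% FBS; compound pinned after 2 h settling; 48 h, 37 °C; CellTiter-Glo luminescence; % activity normalised to DMSO and no-cell wells; curves fitted, classed by r2 and efficacy.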
MCF10A rereplic: A quantitative high throughput screen for small molecules that induce DNA re-replication in MCF 10a normal breast cells | MCF 10A DNA re-replication, Hoechst nuclear intensity, 48 h | Potency, µM (titrated, usually from 46.1 µM), without a hit: at the highest dose activity, positive = re-replication, actives largely listed as activators | 350,000 tested, 2.9% active; also: % of control where 0% means no effect; nearly all actives have a fitted effect of over 50% in size
SW480 rerep: A quantitative high throughput screen for small molecules that induce DNA re-replication in SW480 colon adenocarcinoma cells | AID 624297, 2012 | 340,000 tested, 1.8% active | Potency, µM (doses to about 46.1 µM), without a hit: at the top dose re-replication activation, hits mostly activators | SW480 DNA re-replication, Hoechst DNA content imaging, 48 h; also: % of control where 0% means no effect; nearly all actives have a fitted effect of over 55% in size
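Cells (250 per well) received 23 nL compound or DMSO by pin tool and were kept 48 hr at 37 C, 5% CO2. Nuclei were then stained with Hoechst for 40 min and scanned for DNA content.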
HT1080NT lethal: qHTS for induction of synthetic lethality in tumor cells producing 2HG: qHTS for the HT-1080-NT fibrosarcoma cell line. HT-1080-NT fibrosarcoma viability, CellTiter-Glo ATP luminescence, 48 h. 360,000 tested, 1.6% active. Potency, µM (highest dose often 46.1 µM), for the others: at the top dose activity, negative = less viability, actives largely listed as cytotoxic. AID 686970, 2013;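 also: NT is the 2HG producing partner of a matched IDH1 knockdown line; 0% = DMSO-treated cells and -100% = media-only wells without cells; nearly all actives have a fitted effect of over 55% in size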
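Fibrosarcoma NT cells, 750 per well in 5% FBS RPMI, were exposed to compound for 48 hours. Viability: CellTiter-Glo luminescence.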
KB-3-1 cytotox: qHTS assay for MDR1-selective chemotherapeutics: Primary screen using the parental adenocarcinoma cell KB-3-1. KB-3-1 viability, CellTiter-Glo ATP luminescence, 72 h. Potency, µM (titrated, usually from 46.1 µM), hits mostly cytotoxic. 400,000 tested, 1.4% active. AID 1347075, 2019; also: % is scaled to controls: 0 for no effect and ±100 for the full control effect; nearly all actives have a fitted effect of over 60% in size
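Cytotoxicity in the drug-sensitive parental line KB-3-1 was scored as loss of CellTiter-Glo luminescence following 72 h incubation with compound. Values come from curve fitting of normalized concentration-response data.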
* hit, by the source's call; ! = not active in a repeat; [ ] = remark or other dose. Calls follow the shape of the dose curve; as a rule, active = well fitted curve in the direction sought with a large enough effect; inconclusive = small, poorly fitted or top-dose-only effect, or another doubt; inactive = no such curve, though single readings can be large; an effect the other way counts as inactive or inconclusive. Potency is read from the fitted curve at half-maximal effect.

Results for CC(C)C(=O)Nc1nnc(Cc2c[nH]c3ccccc23)s1 ?
KB-V1 cytotox: inactive; HT1080 IDH1KD tx: -20%; MCF10A rereplic: 8.2µM*; SW480 rerep: inconclusive; HT1080NT lethal: -15%; KB-3-1 cytotox: inactive

How did CCCCN(C)C(=O)C1CCCN(c2ncnc3onc(C)c23)C1 (stereo not given) do in these assays?
KB-V1 cytotox: inactive; KB-3-1 cytotox: inconclusive

How did COc1cc2c(cc1OC)n(CC(=O)Nc1ccc(C)cc1C)c(=O)n1nc(-c3ccccc3)nc21 do in these assays?
KB-V1 cytotox: inactive; KB-3-1 cytotox: inactive

Results for CCOC(=O)c1ccc(NC(=O)c2cccc3c2C(=O)N(CC2CCCO2)C3)cc1 (stereo not given) ?
KB-V1 cytotox: inactive; HT1080 IDH1KD tx: -6%; MCF10A rereplic: 9%; SW480 rerep: -4%; HT1080NT lethal: 0%; KB-3-1 cytotox: inactive

How did COc1ccc(N=Nc2c(C)[nH]c3ccccc23)cc1 do in these assays?
KB-V1 cytotox: inactive; HT1080 IDH1KD tx: 18µM*; MCF10A rereplic: inconclusive; SW480 rerep: 13%; HT1080NT lethal: inconclusive; KB-3-1 cytotox: inactive

What do the screens show for `CCc1nc(SC)ncc1C(=O)N1CCN(c2cc(Cl)ccc2C)CC1`?
KB-V1 cytotox: inactive; KB-3-1 cytotox: inactive

How did Cc1cccc(C2=NN(c3ccc(Br)cc3)[C@@H](C(=O)N3CCOC3=O)[C@@H]2c2ccc([N+](=O)[O-])cc2)c1 do in these assays?
KB-V1 cytotox: inactive; HT1080 IDH1KD tx: -21%; MCF10A rereplic: -19%; SW480 rerep: -1%; HT1080NT lethal: -11%; KB-3-1 cytotox: inactive

Results for Cc1cccc2cc(CN(Cc3cccs3)S(=O)(=O)c3ccc4c(c3)OCCO4)c(=O)[nH]c12 ?
KB-V1 cytotox: 5.2µM*; HT1080 IDH1KD tx: -19%; MCF10A rereplic: 18%; SW480 rerep: 15%; HT1080NT lethal: -2%; KB-3-1 cytotox: inconclusive

How did COc1ccccc1C(=O)NCC(=O)NNC(=O)C1COc2ccccc2O1 (stereo not given) do in these assays?
KB-V1 cytotox: inconclusive; HT1080 IDH1KD tx: 13%; MCF10A rereplic: -1%; SW480 rerep: 1%; HT1080NT lethal: 11%; KB-3-1 cytotox: inactive

What do the screens show for `O=C(NCC1CCCO1)c1nn2c(C(F)(F)F)cc(-c3cc(Br)cs3)nc2c1Br` (stereo not given)?
KB-V1 cytotox: inactive; HT1080 IDH1KD tx: 5%; MCF10A rereplic: 15µM*; SW480 rerep: 5.8µM*; HT1080NT lethal: 17%; KB-3-1 cytotox: inactive

Results for O=C1CCN(Cc2ccccc2)CCN1[C@H](CSc1ccccc1)Cc1ccccc1 ?
KB-V1 cytotox: 15µM*!; HT1080 IDH1KD tx: -13%; MCF10A rereplic: 4%; SW480 rerep: -3%; HT1080NT lethal: -7%; KB-3-1 cytotox: inconclusive

How did CCOC(=O)N1CCN(C(=O)c2cccc(N3C(=O)NC4CC3(C)Oc3ccc(Cl)cc34)c2)CC1 (stereo not given) do in these assays?
KB-V1 cytotox: inactive; HT1080 IDH1KD tx: 7.3µM*; MCF10A rereplic: 16µM*; SW480 rerep: 13µM*; HT1080NT lethal: 7.3µM*; KB-3-1 cytotox: inconclusive

How did Cc1ccc(/C(N)=N/OC(=O)N2c3ccccc3Sc3ccccc32)cc1 do in these assays?
KB-V1 cytotox: inconclusive; HT1080 IDH1KD tx: -1%; MCF10A rereplic: 14µM*; SW480 rerep: 11%; HT1080NT lethal: -1%; KB-3-1 cytotox: inactive

What do the screens show for `O=C(CSC1=NNC(c2ccccn2)S1)Nc1ccc(C(F)(F)F)cc1` (stereo not given)?
KB-V1 cytotox: inactive; HT1080 IDH1KD tx: 4.1µM*; MCF10A rereplic: inconclusive; SW480 rerep: inconclusive; HT1080NT lethal: 15µM*; KB-3-1 cytotox: inconclusive

Results for Cn1c(N2CCN(c3ccccn3)CC2)nc2c1c(=O)n(Cc1ccc(Cl)cc1)c(=O)n2C ?
KB-V1 cytotox: inconclusive; HT1080 IDH1KD tx: 6%; MCF10A rereplic: -4%; SW480 rerep: 8%; HT1080NT lethal: 7%; KB-3-1 cytotox: inactive

What do the screens show for `Cn1c(SCC(=O)Nc2nc3ccccc3s2)nnc1-c1ccccc1`?
KB-V1 cytotox: inactive; HT1080 IDH1KD tx: -7%; MCF10A rereplic: 29%; SW480 rerep: 3%; HT1080NT lethal: -9%; KB-3-1 cytotox: inactive

How did COc1ccccc1-c1cccc([C@@H]2C[C@H]3[C@H](CON3C)CN2C(C)=O)c1 do in these assays?
KB-V1 cytotox: inactive; HT1080 IDH1KD tx: 7%; MCF10A rereplic: -3%; SW480 rerep: 17%[9.22 µM]; HT1080NT lethal: 11%; KB-3-1 cytotox: inactive

Results for COc1ccc(-c2cc(=O)oc3c(C)c(OCC(=O)N(C)C)ccc23)cc1 ?
KB-V1 cytotox: inactive; HT1080 IDH1KD tx: -8%; MCF10A rereplic: -4%; SW480 rerep: -9%; HT1080NT lethal: -6%; KB-3-1 cytotox: inconclusive

Results for COc1ccc(-c2cc3nc(-c4ccccc4)cc(N4CCN(C(C)=O)CC4)n3n2)cc1 ?
KB-V1 cytotox: inactive; HT1080 IDH1KD tx: 16µM*; HT1080NT lethal: inconclusive; KB-3-1 cytotox: inactive

Results for COc1cc(/C=N/NC(=O)C23CC4CC(CC(C4)C2)C3)cc(Br)c1O ?
KB-V1 cytotox: inactive; HT1080 IDH1KD tx: 3%; MCF10A rereplic: 13%; SW480 rerep: inconclusive; HT1080NT lethal: 3%; KB-3-1 cytotox: inconclusive

How did CCn1c(=O)n(CC)c2cc(N3CCCCC3)c(NC(=O)Nc3cc(C)cc(C)c3)cc21 do in these assays?
KB-V1 cytotox: inconclusive; KB-3-1 cytotox: inactive

What do the screens show for `CC(=O)Nc1ccc(SCC(=O)NNC(=O)CN(C)S(=O)(=O)c2ccc(C)cc2)cc1`?
KB-V1 cytotox: inactive; HT1080 IDH1KD tx: -3%; MCF10A rereplic: 0%; SW480 rerep: 5.2µM*; HT1080NT lethal: 0%; KB-3-1 cytotox: inactive

What do the screens show for `CN(C(=S)NC(=O)Cc1ccccc1)c1ccccc1`?
KB-V1 cytotox: inactive; HT1080 IDH1KD tx: 18µM*; MCF10A rereplic: 0%; SW480 rerep: -2%; HT1080NT lethal: inconclusive; KB-3-1 cytotox: inactive

Compound activity as filed in PubChem BioAssay.
